Screening results from PubChem BioAssay.
FMDV inh: antivirals against foot and mouth disease virus | FMDV antiviral cell-based qHTS | Potency, µM (titrated, usually from 57.9 µM), for inactives: top-dose activity change, negative = inhibition, most hits filed as inhibitors | 1.2% of 410,000 active | AID 1159524; calls by dose curve; tested in HEK293T cells; further: read-out not given here; potency means the concentration at half of the fitted maximal effect; nearly all actives have a fitted effect of over 45% in size
Vaccinia Venus: inhibitors of vaccinia virus (Venus reporter) | Vaccinia virus Venus reporter expression, fluorescence | Potency, µM (highest dose often 36.5 µM), for inactives: top-dose activity change, negative = inhibition, most hits filed as inhibitors | 0.46% of 330,000 active | AID 720580; calls by dose curve; tested in A549 cells; further: potency means the concentration at half of the fitted maximal effect; nearly all actives have a fitted effect of over 30% in size
Giardia FBPA inh: inhibitors of Giardia lamblia fructose-1,6-bisphosphate aldolase. purified Giardia FBPA. Potency, µM (highest dose often 59.6 µM), inactives show at the highest dose activity, negative = inhibition, actives largely listed as inhibitors. 0.71% of 290,000 active. AID 2451; further: potency means the concentration at half of the fitted maximal effect; nearly all actives have a fitted effect of over 55% in size
Target sequence (A8B2U2 whole entry, looked up): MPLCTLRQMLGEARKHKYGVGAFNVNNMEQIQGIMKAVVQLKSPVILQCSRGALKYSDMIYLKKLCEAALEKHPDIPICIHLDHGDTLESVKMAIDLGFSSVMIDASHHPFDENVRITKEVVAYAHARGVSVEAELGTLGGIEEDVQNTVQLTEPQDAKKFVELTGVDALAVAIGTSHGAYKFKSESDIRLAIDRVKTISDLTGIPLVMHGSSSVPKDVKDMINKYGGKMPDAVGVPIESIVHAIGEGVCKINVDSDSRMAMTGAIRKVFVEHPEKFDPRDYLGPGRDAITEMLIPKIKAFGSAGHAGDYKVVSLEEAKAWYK
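40 nM FBPA preincubated 10 min at RT with compound (up to 57.5 uM final), then substrate plus GAPDH/TPI/NAD/arsenate coupling and diaphorase/resazurin added. Fluorescence read after 20 min at RT, 525/598 nm.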
HCV inhibitor: blocks hepatitis C virus. Huh7.5.1 HCVcc-Cre infection, luciferase reporter, 44 h. Potency, µM (titrated, usually from 41.8 µM), for the others: at the top dose activity change, negative = inhibition, usual class: inhibitors. 3.4% of 340,000 active. AID 651820; further: potency means the concentration at half of the fitted maximal effect
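Luciferase read-out (15 sec integration) after a 15 min room-temperature substrate step quantifies HCVcc-Cre infection. Cells, 1,000 per well, had compound added 4 h post-plating, then virus at ~0.5 moi, and were cultured 44 h.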
HCMV antiviral: inhibitors of human cytomegalovirus; HFF cells, HCMV-luciferase reporter, 72 h; stronger effect = lower value; activity change, negative = inhibition, % at 57.5 µM; 4.5% of 410,000 active; AID 1259415; in the data active means activity change below about -60%; inconclusive means no clear call, values can overlap the other calls; inactive means above about -39%
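Screen run at 2 compound doses on HFFs infected with reporter HCMV, MOI 1 PFU/cell. Luciferase activity from cell lysates at 72 h post infection gave inhibition relative to buffer-only and Salinomycin wells.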
Vaccinia mCherry: vaccinia inhibition (mCherry reporter); Vaccinia virus mCherry reporter infection, fluorescence; Potency, µM (top dose mostly 36.5 µM), for inactives: top-dose activity change, negative = inhibition, most hits filed as inhibitors; 0.63% of 310,000 active; calls by dose curve; tested in A549 cells; further: potency means the concentration at half of the fitted maximal effect; nearly all actives have a fitted effect of over 35% in size
An asterisk follows results filed as active; [ ] = another dose, or the depositor's remark. An excerpt weighted towards active compounds, which were near 7.5% of everything screened. Unless noted, the call rests on the fitted dose curve; in most records, active means well fitted curve in the direction sought with a large enough effect; inconclusive means small, poorly fitted or top-dose-only effect, or another doubt; inactive means no such curve, though single readings can be large; an effect the other way counts as inactive or inconclusive. On the % scale 0 is the no-effect control and ±100 the full control effect.

Screening Cc1ccc(S(=O)(=O)CC2CSc3nc4ccccc4n32)cc1 (stereo not given) returned FMDV inh inconclusive, Vaccinia Venus -22%, Giardia FBPA inh 8%, HCV inhibitor inconclusive, HCMV antiviral -72* and Vaccinia mCherry -24%.
CCC(NC(=O)Nc1cc(OC)ccc1OC)c1c(-n2cccc2)sc2c1CCN(CC)C2 (stereo not given) was read as FMDV inh 5%, Vaccinia Venus -16%, HCMV antiviral -73* and Vaccinia mCherry -16%.
CC(C)=CCC/C(C)=C/CNC(=O)C[C@H]1C[C@H](C(=O)N(C(C)C)C(C)C)[C@@]2(C)c3[nH]c4cc(CCC(=O)N(C)C)ccc4c3CCN2C1=O was read as FMDV inh inconclusive, Vaccinia Venus inconclusive, HCV inhibitor 10µM*, HCMV antiviral -15 and Vaccinia mCherry -20%.
Screening CCSc1oc(-c2ccc(F)cc2)nc1S(=O)(=O)c1ccc(C)cc1 returned FMDV inh -12%, Vaccinia Venus -12%[7.34 µM], HCMV antiviral -65* and Vaccinia mCherry -15%[7.34 µM].
For O=C(Nc1cccc(Cl)c1)OCC#CCCl the results were Giardia FBPA inh 7.1µM*.
Cc1cccc(NC(=S)N(CCCN2CCCC2)Cc2cccn2Cc2ccc(Cl)cc2)c1 was read as FMDV inh -19%, Vaccinia Venus -24%, Giardia FBPA inh -3%, HCV inhibitor inconclusive, HCMV antiviral -60* and Vaccinia mCherry inconclusive.
CS(=O)(=O)N(CC(=O)Nc1ccccc1Cl)c1ccc(Cl)cc1 was read as FMDV inh 24%, Vaccinia Venus -8%, Giardia FBPA inh -2%, HCV inhibitor -8%, HCMV antiviral 104 and Vaccinia mCherry -11%.
`Cc1ccc(S(=O)(=O)N2CCN(C(=O)NCc3ccc(F)cc3)CC2)c(C)c1` gave FMDV inh -16%, Vaccinia Venus -6%, Giardia FBPA inh 9%, HCV inhibitor -22%, HCMV antiviral -71* and Vaccinia mCherry -10%.
For c1ccc2c(c1)OC[C@@H](C1=NCCN1)O2 the results were FMDV inh inconclusive and Giardia FBPA inh 0%.
Screening CN1CCN(C(=O)c2cc3c(c(-c4cccc(-c5cc6ccccc6o5)c4)n2)[C@@H](CCO)N(S(=O)C(C)(C)C)C3)CC1 (stereo not given in full) returned FMDV inh -10%, Vaccinia Venus 8%, HCMV antiviral -1 and Vaccinia mCherry 18%.
`O=C(NCCc1nc2ccccc2[nH]1)c1ccc(Cl)c([N+](=O)[O-])c1` gave FMDV inh -24%, Vaccinia Venus -9%, Giardia FBPA inh 1%, HCV inhibitor 9%, HCMV antiviral 22 and Vaccinia mCherry -19%.
For c1ccc(CCn2nnnc2C(c2cccnc2)N2CCN(c3nc4ccccc4s3)CC2)cc1 (stereo not given) the results were Vaccinia Venus -24%, Giardia FBPA inh 0%, HCV inhibitor 25µM*, HCMV antiviral inconclusive and Vaccinia mCherry inconclusive.
`CC(C1CC2CCC1C2)n1c(COc2ccccc2F)nnc1SCC(N)=O` (stereo not given) gave FMDV inh -22%, Vaccinia Venus -1%, Giardia FBPA inh 0%, HCV inhibitor 10% and HCMV antiviral 4.
`O=C(c1ccc2c(c1)N(Cc1ccc(F)cc1)C(=O)c1ccccc1S2=O)N1CCC(Cc2ccccc2)CC1` (stereo not given) gave FMDV inh -13%, Vaccinia Venus -13%, HCMV antiviral -78* and Vaccinia mCherry -17%.
CC(C)Nc1ncnc2ccc(Br)cc12 was read as FMDV inh inconclusive, Vaccinia Venus inconclusive, Giardia FBPA inh -3%, HCV inhibitor inconclusive, HCMV antiviral -96* and Vaccinia mCherry inconclusive.
`CCN1C(=O)c2ccccc2S(=O)c2ccc(C(=O)NCc3ccc(Cl)cc3)cc21` (stereo not given) gave FMDV inh inconclusive, Vaccinia Venus -4%[7.34 µM], HCMV antiviral -26 and Vaccinia mCherry 2%[7.34 µM].
